# From PubChem BioAssay
# Shown is part of a subset that was picked to be rich in hits.
# IDE exosite inh: insulin-degrading enzyme (human) exo-site inhibition. P14735. purified IDE, FL-6b probe fluorescence polarization; stronger effect = lower value. z-score at 20 µM. hit rate 6.3% among 17,000;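 active = z-score of -3 or lower, meaning strong loss of probe binding signal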;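 note: His-tagged human IDE residues 42-1019 made in E. coli with 30 nM FL-6b probe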
# Target sequence (P14735 42-1019 limits assumed): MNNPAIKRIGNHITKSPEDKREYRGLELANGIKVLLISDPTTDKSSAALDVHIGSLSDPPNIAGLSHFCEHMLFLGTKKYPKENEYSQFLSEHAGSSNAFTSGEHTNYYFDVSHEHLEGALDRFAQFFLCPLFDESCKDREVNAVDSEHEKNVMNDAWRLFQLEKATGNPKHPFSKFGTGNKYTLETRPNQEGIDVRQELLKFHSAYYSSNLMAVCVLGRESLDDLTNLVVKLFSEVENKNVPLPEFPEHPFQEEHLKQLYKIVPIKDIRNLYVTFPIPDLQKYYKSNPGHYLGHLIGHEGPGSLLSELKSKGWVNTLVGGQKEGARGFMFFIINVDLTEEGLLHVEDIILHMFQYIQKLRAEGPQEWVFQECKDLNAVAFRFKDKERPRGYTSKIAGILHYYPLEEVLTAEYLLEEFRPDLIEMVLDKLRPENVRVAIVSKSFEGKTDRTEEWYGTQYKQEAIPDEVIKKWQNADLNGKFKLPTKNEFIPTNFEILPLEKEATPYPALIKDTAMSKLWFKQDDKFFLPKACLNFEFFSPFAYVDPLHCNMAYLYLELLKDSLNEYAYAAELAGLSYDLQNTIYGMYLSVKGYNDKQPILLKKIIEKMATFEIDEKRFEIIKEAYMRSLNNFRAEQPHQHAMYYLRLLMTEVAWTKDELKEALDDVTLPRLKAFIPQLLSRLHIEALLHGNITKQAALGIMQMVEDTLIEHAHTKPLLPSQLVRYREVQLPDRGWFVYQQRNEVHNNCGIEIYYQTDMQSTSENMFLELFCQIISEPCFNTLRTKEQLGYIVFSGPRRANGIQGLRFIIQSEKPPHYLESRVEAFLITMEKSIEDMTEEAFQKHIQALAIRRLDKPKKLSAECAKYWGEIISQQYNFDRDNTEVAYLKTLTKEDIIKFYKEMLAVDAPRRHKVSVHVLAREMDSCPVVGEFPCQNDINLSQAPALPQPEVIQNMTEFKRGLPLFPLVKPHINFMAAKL
# * hit, by the source's call.
SMILES,IDE exosite inh
Cc1cccc(-c2ccc([C@@H]3[C@@H](CO)N4CCCCN(S(=O)(=O)c5cccc(C)c5)C[C@@H]34)cc2)c1,-9.8*
O=C(C1CCC1)N1CC(=O)N2[C@@H](CO)[C@H](c3ccc(-c4cccnc4)cc3)[C@@H]2C1,1.1
C[C@@H]1CN([C@H](C)CO)S(=O)(=O)c2ccc(C#CCC3CCCC3)cc2O[C@H]1CN(C)C(=O)c1cnccn1,-1.8
O=C(C1CC1)N1CC(=O)N2[C@H](CO)[C@@H](c3ccc(C#CCc4ccccc4)cc3)[C@@H]2C1,0.35
Cc1cccc(-c2ccc([C@@H]3[C@@H](CO)N4CCCCN(C(=O)c5ccncc5)C[C@@H]34)cc2)c1,-3.1*
COC(=O)[C@@H]1[C@@H](CO)[C@@H]2Cn3c(ccc(C4=CCCC4)c3=O)[C@@H]2N1C(=O)Cc1cccnc1,0.84
O=C(c1cccnc1)N1CCCCN2[C@H](C1)[C@@H](c1ccc(C#Cc3cccnc3)cc1)[C@@H]2CO,1.9
COCC(=O)N1CCCCN2[C@@H](CO)[C@H](c3ccc(-c4ccc(OC)cc4)cc3)[C@@H]2C1,0.91
C/C=C/c1ccc([C@@H]2[C@@H](CO)N(c3nc(CC)cs3)[C@H]2C#N)cc1,-0.075
Cc1cccc(-c2ccc(C3[C@@H]4CN(Cc5ccccc5)C[C@H]3N4)cc2)c1 (stereo not given in full),-5.1*
O=C(c1cccnc1)N1CC(=O)N2[C@H](CO)[C@H](c3ccc(/C=C/c4ccccc4)cc3)[C@@H]2C1,-10*
Cc1ccccc1-c1ccc([C@H]2[C@@H](CO)N3CCCCN(S(=O)(=O)Cc4ccccc4)C[C@@H]23)cc1,-1.6
CCCNC(=O)N1C[C@@H]2N[C@H](C1)C2c1ccc(-c2cccc(F)c2)cc1 (stereo not given in full),-0.44
CN(C)CC#Cc1ccc([C@H]2[C@H]3CN(C(=O)NC4CCCC4)CCCCN3[C@H]2CO)cc1,2.7
CC(=O)N1CCCCN2[C@H](CO)[C@H](c3ccc(-c4ccc(F)cc4)cc3)[C@H]2C1,0.88
O=C(Nc1ccccc1F)N1CCCCN2[C@H](CO)[C@@H](c3ccc(-c4cccnc4)cc3)[C@@H]2C1,-1.5
C/C=C/c1ccc([C@@H]2[C@H](CO)N(C(=O)NCCC)[C@H]2CNC(=O)C2CC2)cc1,-0.94
C[C@H](CO)N1C[C@H](C)[C@H](CN(C)C(=O)Nc2cccc3ccccc23)OCCCC[C@H](C)Oc2ccc(NC(=O)CCC(F)(F)F)cc2C1=O,-0.49
N#Cc1cccc(-c2ccc(C3[C@@H]4CN(C(=O)Nc5ccccc5)C[C@H]3N4)cc2)c1 (stereo not given in full),3.5
Cc1ccccc1-c1ccc([C@H]2[C@@H](CO)N3CCCCN(CC4CC4)C[C@@H]23)cc1,-3.5*
COc1cccc(C(=O)Nc2ccc3c(c2)C(=O)N(C)[C@H]2CC[C@@H](CC(=O)NCc4ccc(F)cc4)O[C@@H]2CO3)c1,-6.2*
COc1cccc(-c2ccc([C@H]3[C@H]4CN(Cc5cncnc5)CCCCN4[C@H]3CO)cc2)c1,-2
O=C(c1cccc(F)c1)N1CC(=O)N2[C@H](CO)[C@@H](c3ccc(-c4cccnc4)cc3)[C@@H]2C1,-0.39
O=C(C[C@H]1CC[C@@H](NC(=O)C2CC2)[C@@H](CO)O1)Nc1ccccc1,0.99
O=C(CN1CCOCC1)N1CCCCN2[C@H](CO)[C@H](c3ccc(C#Cc4ccccc4)cc3)[C@H]2C1,-8.7*
SMILES,IDE exosite inh
O=C(c1ccncc1)N1CCCCN2[C@H](CO)[C@H](c3ccc(C#Cc4ccccn4)cc3)[C@@H]2C1,-0.33
C/C=C/c1ccc2c(c1)O[C@@H](CN(C)C(=O)Nc1ccc(OC)cc1)[C@@H](C)CN([C@H](C)CO)S2(=O)=O,-1.7
CC(C)(C)S(=O)N1Cc2cc(C(=O)NCc3ccc(Oc4ccccc4)cc3)nc(-c3cccc(-c4cccc(F)c4)c3)c2[C@@H]1CCO (stereo not given in full),-0.32
COc1ccc(S(=O)(=O)Nc2ccc3c(c2)C(=O)N([C@@H](C)CO)C[C@H](C)[C@H](CN(C)S(=O)(=O)c2ccc(Cl)cc2)OCCCC[C@H](C)O3)cc1,0.11
C[C@@H]1CN([C@@H](C)CO)C(=O)c2cc(NS(C)(=O)=O)ccc2O[C@@H](C)CCCCO[C@H]1CN(C)C(=O)Cc1ccccc1,1.1
Cn1cnc(S(=O)(=O)N2CCCCN3[C@H](C2)[C@@H](c2ccc(-c4cccc(F)c4)cc2)[C@@H]3CO)c1,0.69
O=S(=O)(Cc1ccccc1)N1CCCCN2[C@H](C1)[C@H](c1ccc(C#Cc3ccccc3)cc1)[C@@H]2CO,5.9
CCC(=O)N1CC(=O)N2[C@H](CO)[C@@H](c3ccc(C#Cc4cccc(OC)c4)cc3)[C@H]2C1,-4.2*
O=C([C@@H]1[C@@H](CO)[C@@H]2Cn3c(ccc(C4=CCCCC4)c3=O)[C@H]1N2)N1CCC(Cc2ccccc2)CC1,0.42
C[C@@H]1CCCCO[C@H](CN(C)C(=O)Nc2ccccc2)[C@@H](C)CN([C@H](C)CO)C(=O)c2cc(NC(=O)Nc3ccccc3)ccc2O1,1.3
O=C(Cc1ccccc1)N1CC(=O)N2[C@H](C1)[C@H](c1ccc(-c3cccc(F)c3)cc1)[C@@H]2CO,2.6
C[C@@H]1CCCCO[C@H](CN(C)Cc2ccncc2)[C@@H](C)CN([C@H](C)CO)C(=O)c2cc(NC(=O)Cc3ccccc3)ccc2O1,1.2
O=C(C1CC1)N1CC(=O)N2[C@H](C1)[C@H](c1ccc(-c3ccccc3F)cc1)[C@@H]2CO,-0.66
O=C(Nc1ccc(Cl)cc1)N1C[C@H]2[C@@H](c3ccccc31)[C@H](CO)N2CC1CCCCC1,1.9
O=C(NCC[C@H]1CC[C@H](NC(=O)c2ccccc2F)[C@@H](CO)O1)c1cnccn1,1.3
CN1C(=O)c2cc(NS(=O)(=O)c3cccc(F)c3)ccc2OC[C@@H]2O[C@@H](CC(=O)NCCN3CCCCC3)CC[C@H]21,0.39
CCCN1C[C@@H](C)[C@@H](OC)CN(C)C(=O)c2cc(NS(=O)(=O)c3ccccc3)ccc2OC[C@H]1C,0.082
COc1cccc(S(=O)(=O)Nc2ccc3c(c2)C(=O)N(C)[C@@H]2CC[C@@H](CC(=O)NCC4CCCCC4)O[C@H]2CO3)c1,-1.4
O=C(c1ccccc1F)N1CC(=O)N2[C@@H](CO)[C@@H](c3ccc(-c4cccnc4)cc3)[C@@H]2C1,-1.4
O=C(c1cccnc1)N1CCCCN2[C@H](CO)[C@@H](c3ccc(C#Cc4ccccn4)cc3)[C@@H]2C1,-2.6
O=C(NC1CCCC1)N1CCCCN2[C@H](CO)[C@H](c3ccc(-c4ccccc4)cc3)[C@@H]2C1,-0.47
COc1ccc2c3c([nH]c2c1)[C@H](CO)N(C(=O)CN1CCOCC1)CC31CN(Cc2ccccc2)C1,-0.37
COc1cccc(S(=O)(=O)N2CCCCN3[C@H](CO)[C@@H](c4ccc(-c5cccnc5)cc4)[C@@H]3C2)c1,-3.5*
N#C[C@@H]1[C@@H](c2ccc(C#Cc3cccc(F)c3)cc2)[C@H](CO)N1C(=O)C1CCC1,1.1
C/C=C/c1ccc([C@@H]2[C@@H](CN(CC)C(C)=O)N(Cc3cccnc3)[C@H]2CO)cc1,0.34
CCS(=O)(=O)N1CCCCN2[C@@H](CO)[C@@H](c3ccc(-c4ccccc4C)cc3)[C@@H]2C1,-14*
CS(=O)(=O)N1CCCCN2[C@@H](CO)[C@@H](c3ccc(C4=CCCC4)cc3)[C@@H]2C1,0.72
C[C@H]1CN([C@@H](C)CO)C(=O)CCCn2nncc2CO[C@H]1CN(C)C(=O)c1ccc(N2CCN(C)CC2)cc1,-0.4
C[C@H](CO)N1C[C@H](C)[C@@H](CN(C)S(C)(=O)=O)Oc2ncc(-c3ccc(F)cc3)cc2C1=O,0.092
